Bioassay records: PubChem, National Center for Advancing Translational Sciences (NCATS)
DT40 TDP1 no CPT – qHTS for Inhibitors of human tyrosyl-DNA phosphodiesterase 1 (TDP1): qHTS in cells in absence of CPT | 420,000 compounds, 15% hits | AID 686978, 2013 | DT40 Tdp1-/- hTDP1 cells, no CPT, ATP luminescence, 48 h | Potency, µM (highest dose often 46.2 µM), for the others: top-dose activity change, negative = growth inhibition, hits mostly inhibitors; also: potency is read from the fitted curve at half-maximal effect; nearly all actives have a fitted effect of over 55% in size
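Growth kinetics read by CellTiter-Glo luminescence after ≥48 hr at 37 °C. Cells: DT40 Tdp1-/- stably carrying human TDP1, 400 per well, compound exposure in the absence of CPT (DMSO vehicle).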
IL-1B inflam inh – blocks inflammasome-driven IL-1 beta release; activity change, % at 57.5 µM; 360,000 compounds, 4.7% hits; THP-1 LPS/ATP IL-1B secretion, AlphaLISA, 16 h; stronger effect = lower value; in the data active = activity change below about -50%; inconclusive = mostly about -30% to -49%
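THP-1 cells pretreated 1 hr with compounds (up to 57.5 uM final), then stimulated with LPS (250 ng/mL final) plus ATP (1.25 mM final); secreted IL-1B measured by AlphaLISA after 16 hr, decreased signal indicating inhibition.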
DT40 TDP1 CPT – growth inhibition of DT40 Tdp1-/-;hTDP1 cells with camptothecin (screen for TDP1 inhibitors) | chicken DT40 Tdp1-/-;hTDP1 cells + 20 nM CPT, ATP luminescence, 48 h | Potency, µM (doses to about 46.2 µM), without a hit: top-dose activity change, negative = growth inhibition, hits mostly inhibitors | 420,000 compounds, 12% hits; also: potency is read from the fitted curve at half-maximal effect; nearly all actives have a fitted effect of over 55% in size
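Cell growth measured by CellTiter-Glo luminescence after a minimum 48 h, 37 C compound exposure with 20 nM CPT in Tdp1-knockout DT40 cells stably expressing hTDP1, seeded 400/well; qHTS titration format.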
12-LOX inh – blocks human arachidonate 12S-lipoxygenase; P18054; purified 12hLO, xylenol orange hydroperoxide absorbance; Potency, µM (titrated, usually from 108 µM), for inactives: top-dose activity change, negative = inhibition, actives largely listed as inhibitors; 580,000 compounds, 1.1% hits; AID 1671190; also: potency is read from the fitted curve at half-maximal effect
Target sequence (P18054 whole entry, looked up): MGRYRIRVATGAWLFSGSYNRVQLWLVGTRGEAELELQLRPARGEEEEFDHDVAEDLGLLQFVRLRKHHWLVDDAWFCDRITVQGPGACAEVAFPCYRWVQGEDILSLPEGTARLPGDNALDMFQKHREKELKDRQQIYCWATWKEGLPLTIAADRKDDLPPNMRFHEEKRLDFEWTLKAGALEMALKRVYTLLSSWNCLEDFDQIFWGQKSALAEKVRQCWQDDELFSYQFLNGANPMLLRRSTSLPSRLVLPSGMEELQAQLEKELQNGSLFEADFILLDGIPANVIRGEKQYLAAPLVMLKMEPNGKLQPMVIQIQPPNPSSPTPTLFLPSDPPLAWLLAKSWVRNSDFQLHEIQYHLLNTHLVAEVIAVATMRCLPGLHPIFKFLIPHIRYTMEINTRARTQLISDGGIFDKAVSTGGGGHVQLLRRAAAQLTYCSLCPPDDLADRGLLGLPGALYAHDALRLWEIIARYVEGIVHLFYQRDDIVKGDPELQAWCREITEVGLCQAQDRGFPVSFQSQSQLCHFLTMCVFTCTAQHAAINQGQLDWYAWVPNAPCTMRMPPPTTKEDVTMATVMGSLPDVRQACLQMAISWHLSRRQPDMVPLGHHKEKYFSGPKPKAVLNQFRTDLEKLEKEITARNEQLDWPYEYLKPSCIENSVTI
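Purified human 12hLO (150 nM final) in 25 mM Hepes, 0.01% Triton X-100, pH 7.0 was preincubated 15 min at room temperature with compound. Then 40 uM arachidonic acid was added, 30 min. Hydroperoxide was read by Fe-XO absorbance ratio 573/405 nm.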
HT1080-NT tox – kills 2HG-producing HT-1080-NT fibrosarcoma cells | HT-1080-NT fibrosarcoma viability, CellTiter-Glo ATP luminescence, 48 h | Potency, µM (titrated, usually from 46.1 µM), inactives show at the highest dose activity, negative = less viability, actives largely listed as cytotoxic | 360,000 compounds, 1.6% hits | AID 686970;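 also: NT is the 2HG producing partner of a matched IDH1 knockdown line; potency is read from the fitted curve at half-maximal effect; 0% = DMSO-treated cells and -100% = media-only wells without cells; nearly all actives have a fitted effect of over 55% in size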
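Toxicity toward the 2HG-producing NT line was scored as %Activity, normalised to DMSO and no-cell wells, from CellTiter-Glo luminescence after 48 hours' treatment.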
HT1080 IDH1KD tx – HT-1080 IDH1 knockdown cell toxicity (counter line); AID 686971; 360,000 compounds, 2% hits; Potency, µM (doses to about 46.1 µM), for inactives: top-dose activity, negative = toxicity, hits mostly cytotoxic; HT-1080 IDH1 knockdown viability, ATP luminescence, 48 h;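 also: potency is read from the fitted curve at half-maximal effect; 0% = DMSO wells and -100% = cell-free medium wells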
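HT-1080-IDH1KD cells (IDH1 knocked down), 750/well in RPMI with 5% FBS, treated with compound 48 h at 37 degrees C. Viability by CellTiter-Glo luminescence, normalised to DMSO and no-cell wells; concentration-response curves classed.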
* = called active by the depositor; ? = inconclusive; . = no result given; [ ] = dose if it differs, or a comment. This is one part of a sample in which hits are shown more often than they occur. Unless noted, calls follow the shape of the dose curve; as a rule, active = well fitted curve in the direction sought with a large enough effect; inconclusive = small, poorly fitted or top-dose-only effect, or another doubt; inactive = no such curve, though single readings can be large; an effect the other way counts as inactive or inconclusive. Unless noted, % is scaled to controls: 0 for no effect and ±100 for the full control effect.

SMILES	DT40 TDP1 no CPT	IL-1B inflam inh	DT40 TDP1 CPT	12-LOX inh	HT1080-NT tox	HT1080 IDH1KD tx
Cc1ccc2nc(-c3ccc(C)o3)c(Nc3ccccc3)n2c1	4.5µM*	.	3.5µM*	.	-6%	15%
CCN(CC)Cc1c(NC(=O)c2ccc(OC)cc2)sc2c1CCCC2	?	.	18µM*	-14%	.	.
CCN(CC)CCCNC(=O)C1c2ccccc2C(=O)N(C)C1c1ccc(OC)cc1 (configuration not stated)	2.3µM*	0	-8%	-29%	-5%	?
CC(=O)N1c2ccc(S(=O)(=O)NCCC(=O)Nc3ccc(C)c(F)c3)cc2CC1C (configuration not stated)	21µM*	55	?	-11%	1%	-5%
CC(C)c1ccc(-c2csc3ncnc(N4CCN(C)CC4)c23)cc1	12µM*	-92*	16µM*	?	16µM*	21µM*
COc1cc2nc(N3CCCN(C)CC3)nc(N)c2cc1OC	?	.	?	.	-3%	-15%
COc1cc2c(NC3CCN(C(C)C)CC3)nc(N3CCCN(C)CC3)nc2cc1OCCOCCN(C)C	14µM*	.	7.1µM*	.	.	.
Cc1ccc(C(=O)NCCN2C3=NC[C@H](C)N3C[C@H]2Cc2ccc(O)cc2)cc1Br	21µM*	-20	21µM*	-27%	-1%	1%
Cc1c(C(=O)NCc2ccc(Cl)c(Cl)c2)sc(=O)n1Cc1cccc(F)c1	?	?	?	-11%	?	?
CN1CCN(C(=S)NC(CC(=O)c2ccccc2)c2ccccc2)CC1 (configuration not stated)	-30%	-52*	-7%	1%	1%	-15%
CN(CCC#N)C(=O)COC(=O)c1c2c(nc3ccccc13)/C(=C\c1ccco1)CC2	13µM*	-63*	21µM*	-28%	-21%	-24%
O=c1[nH]cnc2c1[nH]c(=S)n2C1O[C@@H](CO)[C@H](O)[C@@H]1O (some centres not stated)	-5%	.	-7%	.	.	.
COc1ccc(C(CNC(=O)COc2cc(C)c(Cl)c(C)c2)N2CCCCC2)cc1 (configuration not stated)	16µM*	?	23µM*	?	-1%	-2%
Cc1ccc(Cl)cc1N1CCN(CCCNC(=O)Cn2ncc3c([nH]c4ccccc43)c2=O)CC1	8.2µM*	.	15µM*	-40%	.	.
CN1CCN(CCC(=O)N/N=C/c2ccccc2F)CC1	-1%	3	4%	0%	5%	16%
CC(=O)c1ccc(N2CCN(C(=O)CCc3ncc(-c4c(F)cccc4F)o3)CC2)cc1	.	.	.	24%	.	.
CN(C)S(=O)(=O)c1ccc(C(=O)Nc2ccc3c(c2)CCC3)cc1	?	-6	?	0%	-5%	-3%
CCC(C(=O)Nc1cc(OC)ccc1OC)n1nnc(C(=O)OC)c1C(=O)OC (configuration not stated)	.	.	.	-10%	.	.
COc1cc2nc(Nc3ccc(C)c(C)c3)nc(N)c2cc1OC	15µM*	-98*	23µM*	?	?	?
CCc1cc(C(=O)Nc2c(C)nn(Cc3ccccc3Cl)c2C)no1	?	.	?	-7%	.	.
Cc1cc2oc3c(c(=O)c2cc1C)C1(C(=O)N(C)c2ccccc21)N(CCO)C3=O (configuration not stated)	2%	.	-22%	-29%	.	.
O=C(C1CC1)N1CCc2cc(Br)cc(S(=O)(=O)Nc3ccc(C(F)(F)F)cc3)c21	16µM*	.	18µM*	-58%	.	.
CN(C)c1ccc(/C=C/C(=O)c2cc(Cl)ccc2O)cc1	?	-11	?	0%	-10%	0%
O=C(Nc1ccc(Cl)cc1)Nc1ccc(Br)cn1	18µM*	-14	18µM*	8%	?	16%
